13 molecules from PubChem BioAssay (EPA / NIEHS) can be followed below.

In test [1] the test system is TTR (gene 7276). As to the kind of experiment: CCTE_GLTED_hTTR_0.5uM: CCTE's human Transthyretin (hTTR) Inhibition Assay, with 0.5uM TTR, Great Lakes Toxicology and Ecology Division (GLTED) Lab (AID 2284320). The method in brief:
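Probe (ANSA) displacement from 0.5 uM human transthyretin was followed by fluorescence (ex 380, em 475) after a 2 h incubation with chemical. Activity was scored as signal loss and fitted positively relative to DMSO.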

The nature of test [2]: CCTE_Mundy_HCI_iCellGluta_NOG_NeuronCount: CCTE's Neurite Outgrowth Assay in iCellGluta cells for Neuron Count, Mundy Lab (AID 2284340; active = hit-call score of the fitted dose curve at least 0.9, where 1 is the maximum;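 also: cells fixed about 48 h after compound addition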). The method in brief:
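Neuron count read by automated high-content imaging of Hoechst 33342 and betaIII-tubulin/Alexa Fluor-488 labelling in human iPSC glutamatergic neurons. Activity fitted relative to DMSO.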

Test [3] can be described thus: Tanguay_ZF_120hpf_CRAN: Oregon State University Tanguay Lab 120 Hour Post-fertilization zebrafish Assay for Craniofacial Malformation (AID 2284397). In outline: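 Scoring of craniofacial malformation as a binary endpoint was done at 120 hpf by brightfield microscopy and was not done in dead embryos. Exposure was static, starting at 6 hpf, in dechorionated wild-type embryos held singly at 28C with 0.64% DMSO final.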

A short description of test [4]: Tanguay_ZF_120hpf_AXIS: Oregon State University Tanguay Lab 120 Hour Post-fertilization zebrafish Assay for Axial Malformation (AID 2284398). The method in brief:
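Scoring was binary (present or absent) for body-axis defects, judged by brightfield imaging at 120 hpf in surviving larvae. Exposure was static at 28C from 6 hpf in chorion-free 5D wild-type embryos, with 0.64% DMSO vehicle.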

The nature of test [5]: Tanguay_ZF_120hpf_MORT: Oregon State University Tanguay Lab 120 Hour Post-fertilization zebrafish Assay for Mortality (AID 2284399). In outline:
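Mortality, recorded present/absent via brightfield imaging at 24 and 120 hpf, in 5D zebrafish embryos exposed statically from 6 hpf after pronase chorion removal. Exposure at 28C, 0.64% DMSO vehicle, DMSO baseline.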

Test [6] in a line: Tanguay_ZF_120hpf_EDEM: Oregon State University Tanguay Lab 120 Hour Post-fertilization zebrafish Assay for Edema Malformation (AID 2284400). The method in brief: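 Edema recorded as a binary endpoint under brightfield at 120 hpf, excluding embryos that died. Exposure was static, sealed, 28C, from 6 hpf in dechorionated wild-type larvae, final DMSO 0.64%, DMSO as baseline.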
Test [7] can be described thus: Tanguay_ZF_120hpf_BRN: Oregon State University Tanguay Lab 120 Hour Post-fertilization zebrafish Assay for Brain Region Malformation (AID 2284402). The method in brief:
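Binary brightfield scoring of brain malformation at 120 hpf in 5D wild-type larvae, chorion removed with pronase at 4 hpf. Static exposure began at 6 hpf, 28C, sealed plates, DMSO 0.64% (vol/vol) as vehicle baseline.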

Test [8] is described as follows: Tanguay_ZF_120hpf_TCHR: Oregon State University Tanguay Lab 120 Hour Post-fertilization zebrafish Assay for Touch Responsive (AID 2284403). The method in brief: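 Binary touch-response calls are made at 120 hpf in 5D wild-type zebrafish larvae. These larvae were dechorionated with pronase and exposed singly from 6 hpf in sealed, dark plates at 28 °C with 0.64% DMSO final; dead embryos are excluded.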

Test [9] in a line: Tanguay_ZF_120hpf_ANY: Oregon State University Tanguay Lab 120 Hour Post-fertilization zebrafish Assay for Any Mortality and Malformation (AID 2284404). The method in brief:
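Dechorionated Tropical 5D wild-type embryos, one per well from 6 hpf, static exposure in sealed, dark plates at 28C until 120 hpf, 0.64% DMSO final. Brightfield scoring of mortality and malformations as binary presence/absence, pooling 13 morphology endpoints.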

Test [10] in a line: CCTE_Padilla_ZF_Score.Swim_bladder: CCTE's 144 Hour Post-fertilization zebrafish Assay Score for Swim Bladder Malformation, Padilla Lab (AID 2284408). The method in brief:
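Swim bladder inflation scored at 6 dpf by two blinded observers under a stereo microscope. Exposure ran from 6–8 hpf in sealed wells of 10% Hanks' at 26C, with rinsing at 5 dpf; DMSO served as baseline.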

The nature of test [11]: CCTE_Padilla_ZF_Score.Position: CCTE's 144 Hour Post-fertilization zebrafish Assay Score for Position, Padilla Lab (AID 2284409). In outline: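 Wild-type zebrafish embryos (with chorions) exposed singly from 6–8 hpf in sealed wells of Hanks' solution at 26C, rinsed at 5 dpf. At 6 dpf, blinded assessors scored abnormal water-column position by brightfield stereomicroscopy, relative to DMSO.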

Test [12] can be described thus: CCTE_Padilla_ZF_Score.Living: CCTE's 144 Hour Post-fertilization zebrafish Assay Score for Viability, Padilla Lab (AID 2284410).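 Also: larval death at 6 dpf judged by absent heartbeat or coagulation.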 In outline: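 Mortality at 6 dpf, judged as absent heartbeat or coagulation by two blinded observers, after sealed static exposure beginning at 6–8 hpf at 26C. Larvae were rinsed free of chemical at 5 dpf, and activity was fitted relative to DMSO.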

The nature of test [13]: CCTE_Padilla_ZF_Score.General: CCTE's 144 Hour Post-fertilization zebrafish Assay Score for General Malformation, Padilla Lab (AID 2284411). The method in brief:
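Malformation, death and hatching were scored at 6 dpf by two blinded observers under a stereo microscope. Embryos were dosed singly from 6-8 hpf in sealed plates of 10% Hanks' at 26C and rinsed on 5 dpf; DMSO baseline.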

The subject of test [14] is SERPINA7 (gene 6906). As to the kind of experiment: CCTE_GLTED_hTBG: CCTE's human Thyroxine-binding Globulin (TBG) Inhibition Assay, Great Lakes Toxicology and Ecology Division (GLTED) Lab (AID 2284343; active = hit-call score of the fitted dose curve at least 0.9, where 1 is the maximum;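 also: active chemicals lower fluorescence versus DMSO baseline by displacing probe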). In outline: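 Fluorescence (ex 380/em 475) reports ANSA displaced from human TBG after a 2 h incubation with test chemical, without cells. Loss of signal indicates displacement, with DMSO serving as baseline.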

The nature of test [15]: CCTE_Deisenroth_5AR_NBTE_donor: CCTE's 5alpha-reductase NanoBRET Target Engagement Assay […], Deisenroth Lab (AID 2284319). As to conditions: actives raise or lower the signal. In outline: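 SRD5A2-NanoLuc, HEK293T, 20 h expression. Chemical 10 nM - 29.9 uM, 8 conc, duplicate; 3 h preincubation + 2 h testosterone tracer. Nano-Glo substrate plus extracellular NanoLuc inhibitor; donor lum 460 nm. DMSO baseline, bidirectional fit.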
On the technique in general: BRET reads energy transfer from a luciferase to a nearby fluorophore.

A short description of test [16]: CCTE_Deisenroth_5AR_NBTE_acceptor: CCTE's 5alpha-reductase NanoBRET Target Engagement Assay - Autofluorescence Screen, Deisenroth Lab (AID 2284321). As to conditions: actives raise or lower the signal. The method in brief: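 Acceptor-channel fluorescence flags artifacts, with excitation fixed at 460 nm. Nominal 100 uM chemical samples were read in triplicate runs, and signal changes were fitted in both directions relative to DMSO.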

In test [17] the test system is SRD5A2 (gene 6716). As to the kind of experiment: CCTE_Deisenroth_5AR_NBTE_ratio: CCTE's 5alpha-reductase NanoBRET Target Engagement Assay - Ratio, Deisenroth Lab (AID 2284322). As to conditions: actives raise or lower the signal. In outline: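 SRD5A2-NanoLuc HEK293T; cmpd 10 nM-29.9 uM, 3 h preinc + testosterone tracer 2 h; NanoBRET ratio 650/460; bidirectional fit vs DMSO.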

The nature of test [18]: CCTE_Padilla_ZF_Score.Craniofacial: CCTE's 144 Hour Post-fertilization zebrafish Assay Score for Craniofacial Malformation, Padilla Lab (AID 2284405). The method in brief:
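Craniofacial defects were scored at 6 dpf by two blinded observers using stereomicroscopy. Exposure of wild-type embryos began at 6–8 hpf in sealed wells of 10% Hanks' solution at 26C, with chemical removed by rinsing at 5 dpf.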

A short description of test [19]: CCTE_Padilla_ZF_Score.Edema: CCTE's 144 Hour Post-fertilization zebrafish Assay Score for Edema Malformation, Padilla Lab (AID 2284406). In outline: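 Edema scored at 6 dpf by two blinded observers under a stereo microscope, in single outbred wild-type larvae exposed from 6-8 hpf in sealed wells (Hanks', 26C, 14:10 h light) and chemical-free after a 5 dpf rinse.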

Records with an inconclusive call do not appear. Calls of active or inactive are those of the source. The calls were made as follows, unless noted: active = hit-call score of the fitted dose curve at least 0.9, where 1 is the maximum; inactive = score below 0.9.

On to `O=C(O)CCC(F)(F)C(F)(F)C(F)(F)C(F)(F)C(F)(F)C(F)(F)C(F)(F)F`, for which the AC50 (commonly the concentration giving half of the maximal activity seen) in [1] was 3.34 µM (active). Further, the molecule was called inactive in test [2], in test [3], in test [4], in [5], in [6] and in test [7]. For the same molecule, the molecule was classed as inactive in test [8], in test [9], in test [10], in test [11], in [12] and in test [13].
With `O=S(=O)(O)CCC(F)(F)C(F)(F)C(F)(F)C(F)(F)C(F)(F)C(F)(F)C(F)(F)C(F)(F)F`, the AC50 in [1] was 8.98 µM (active); in test [3], 89.2 µM (active); in [5], 64.2 µM (active); in [9] it was 74.4 µM (active). Also, the outcome in [2], in test [4], in [6], in test [7], in [8] and in test [10] was inactive. Moreover, the molecule was classed as inactive in [11], in test [12] and in test [13].
Turning to `OCC(F)(F)C(F)(F)C(F)(F)C(F)(F)C(F)(F)C(F)(F)C(F)(F)C(F)(F)CO`, the concentration at half-maximal activity (AC50) in [1] was 2.78 µM (active); in test [5] it was 19.6 µM (active); in test [9] it was 16.7 µM (active); in [10], 3.96 µM (active); in [12] it was 22.2 µM (active); in test [13] it was 4.17 µM (active). Also, the molecule was called inactive in test [3], in test [4], in [6], in test [7], in test [8] and in test [11].
As to `FC(F)(F)C(F)(F)C(F)(F)C(F)(F)C(F)(F)C(F)(F)C(F)(F)CCI`, the AC50 in test [1] was 22.5 µM (active). In addition, the result in [3], in test [4], in test [5], in test [6], in test [7] and in test [8] was inactive. Further, the molecule was classed as inactive in test [9], in test [10], in test [11], in test [12] and in [13].
In the case of `O=C(F)C1(F)C(F)(F)C(F)(F)C(F)(F)C(F)(F)C1(F)F`, in test [1], the AC50 was 32.9 µM (active). Besides, the call in test [2], in test [3], in [4], in test [5], in test [6] and in [7] was inactive. The molecule was classed as inactive in [8], in [9], in test [10], in test [11], in test [12] and in [13].
For `O=C(O)C(F)(F)C(F)(F)C(F)(F)C(F)(F)C(F)(F)C(F)(F)C(F)F`, the AC50 is 0.275 µM (active) in [1] and 26.5 µM (active) in [14]. Further, the result in test [10], in test [11], in test [12] and in test [13] was inactive.
Turning to `CCCCCCCC/C=C\CCCCCCCC(=O)N(C)CC(=O)O`, the molecule was classed as inactive in test [15], in test [16] and in test [17]. Besides, in test [14], the AC50 is 5.56 µM (active).
As to `O=C(O)C(F)(F)C(F)(F)C(F)(F)OC(F)(F)F`, the AC50 in test [1] was 4.54 µM (active). Moreover, the molecule was called inactive in [2], in [3], in [4], in test [5], in [6] and in test [7]. Moreover, the molecule was called inactive in test [8], in test [9], in test [10], in test [11], in test [12] and in test [13].
As to `CC(C)Nc1ccc(NC(C)C)c2c1C(=O)c1ccccc1C2=O`, the molecule was called inactive in [15] and in test [16]. Further, the half-maximal activity concentration (AC50) in test [17] was 3.06 µM (active).
On to `NC(=O)C(F)(F)C(F)(F)C(F)(F)C(F)F`, for which the AC50 in [1] was 45.2 µM (active). Further, the outcome in [3], in test [4], in [5], in [6], in test [7] and in test [8] was inactive. The outcome in test [9], in test [10], in test [11], in test [12] and in [13] was inactive.
With `CCN=c1cc2oc3cc(NCC)c(C)cc3c(-c3ccccc3C(=O)OCC)c-2cc1C`, the figures for the AC50 in test [15], in test [16] and in [17] were 10 µM (active), 0.603 µM (active) and 6.06 µM (active), respectively.
On to `CCOC(=O)CC(=O)C(F)(F)C(F)(F)F`, for which, in test [1], the AC50 was 49.8 µM (active). Further, the result in test [3], in test [4], in [5], in [6], in test [7] and in test [8] was inactive. Moreover, the molecule was classed as inactive in test [9], in test [18], in [10], in test [11], in test [12] and in [13].
For the molecule `O=C(O)C(F)(F)OC(F)(F)C(F)(F)OC(F)(F)C(F)(F)OC(F)(F)F`, the AC50 was 0.23 µM (active) in test [1] and 18.6 µM (active) in test [14]. In addition, the result in test [19], in [10], in test [11], in [12] and in test [13] was inactive.
